Six1-Eya2 inh: qHTS Assay for Inhibitors of the Six1/Eya2 Interaction | Homeobox protein SIX1 (Homo sapiens) + Protein phosphatase EYA2 (Homo sapiens), … | actives 0.56% (n = 360,000) | AlphaScreen GST-Six1/His-Eya2 binding, biochemical; hits give low values | activity change, % (test concentration not listed); in the data active = activity change below about -65%; inconclusive = mostly about -30% to -63%
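AlphaScreen luminescence read after one hour at 37 °C in darkness. Pin-transferred compounds met GST-Six1 and His-Eya2 protein (5X stock 250 nM/500 nM) plus glutathione donor and Ni-chelate acceptor beads (5X, 50 ug/mL).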
KDM4E inh: qHTS Assay for Inhibitors of Human Jumonji Domain Containing 2E (JMJD2E). Lysine-specific demethylase 4E (Homo sapiens), B2RXH2. JMJD2E catalytic domain, FDH-coupled NADH fluorescence (FDH is formaldehyde dehydrogenase). Potency, µM (doses to about 57.1 µM), for the others: at the top dose activity change, negative = inhibition, most hits filed as inhibitors. actives 1.6% (n = 230,000); active = well fitted inhibition curve with a large enough effect, not every such curve was filed as active; inconclusive = small, poorly fitted or top-dose-only effect, or another doubt; inactive = no such curve, though single readings can be large or run the other way;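 note: potency is the fitted concentration of half-maximal effect; 0% = wells with enzyme and -100% = buffer wells without enzyme; nearly all actives have a fitted effect of over 50% in size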
Target sequence (B2RXH2 1-337 limits assumed): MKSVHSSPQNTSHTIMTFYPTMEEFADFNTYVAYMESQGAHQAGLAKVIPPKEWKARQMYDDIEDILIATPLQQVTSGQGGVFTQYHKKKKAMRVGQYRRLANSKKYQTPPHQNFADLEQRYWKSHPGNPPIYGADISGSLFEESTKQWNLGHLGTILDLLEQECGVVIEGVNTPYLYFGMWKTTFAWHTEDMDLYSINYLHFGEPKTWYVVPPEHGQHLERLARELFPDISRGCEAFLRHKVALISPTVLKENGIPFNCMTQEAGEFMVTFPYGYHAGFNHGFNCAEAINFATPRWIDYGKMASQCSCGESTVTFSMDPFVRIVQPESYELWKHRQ
GALK inh: qHTS Assay for Inhibitors of Human Galactokinase (GALK). P51570. Purified GALK, Kinase-Glo residual ATP luminescence. Potency, µM (doses to about 57.5 µM), without a hit: at the highest dose activity change, negative = inhibition, hits mostly inhibitors. actives 0.007% (n = 270,000). AID 1868, 2009; note: potency is the fitted concentration of half-maximal effect
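Human GALK (5 nM) with 35 uM ATP and 100 uM galactose in 20 mM HEPES pH 8.0, 5 mM MgCl2, 60 mM NaCl, 1 mM DTT, 0.01% BSA. After 1 h at room temperature, leftover ATP was read by Kinase-Glo Plus luminescence.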
Anesthetic bind: qHTS Assay for Identification of Novel General Anesthetics; Ferritin light chain (Equus caballus), P02791; apoferritin/1-aminoanthracene competitive binding, fluorescence; Potency, µM (highest dose often 77.5 µM), for the others: at the top dose activity change, negative = displacement, usual class: inhibitors; actives 0.074% (n = 350,000); AID 485281, 2010; note: potency is the fitted concentration of half-maximal effect; nearly all actives have a fitted effect of over 20% in size
Target sequence (P02791 2-175 limits assumed): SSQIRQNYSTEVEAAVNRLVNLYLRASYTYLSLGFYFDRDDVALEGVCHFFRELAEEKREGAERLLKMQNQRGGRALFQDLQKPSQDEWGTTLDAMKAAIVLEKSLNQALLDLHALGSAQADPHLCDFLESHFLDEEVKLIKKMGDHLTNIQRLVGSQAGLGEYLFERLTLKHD
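Probe: 1-aminoanthracene (50% saturated, PBS). Protein: horse-spleen apoferritin, 10 uM. Incubation: 10 min, room temperature. Detection: 380 nm excitation, 535 nm emission. Analysis: normalized response, four-parameter Hill.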
CtBP-E1A inh: qHTS Assay for Inhibitors of the CtBP/E1A Interaction | AlphaScreen GST-E1A/His-CtBP binding, 1536-well; hits give low values | CtBP / adenovirus E1A interaction (AlphaScreen) | activity change, % (concentration not given with the values) | AID 651724, 2012 | actives 0.49% (n = 340,000); in the data active = activity change below about -65%; inconclusive = mostly about -30% to -63%
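AlphaScreen with 125 nM GST-E1A and 125 nM His-CtBP (5X stocks) in Tris pH 8.0, 300 mM NaCl, BSA, Tween 20, TCEP. Compounds preincubated 2 h at 37 deg C, then glutathione donor/nickel acceptor beads added for 1 h at 37 deg C in dark.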
Eya2 phos inh: qHTS Assay for Inhibitors of the Phosphatase Activity of Eya2. Potency, µM (highest dose often 76.9 µM), for the others: top-dose activity, negative = inhibition, most hits filed as inhibitors. actives 0.006% (n = 330,000). recombinant Eya2, OMFP fluorescence dephosphorylation (OMFP is methylfluorescein phosphate). Protein phosphatase EYA2 (Homo sapiens), O00167; note: potency is the fitted concentration of half-maximal effect
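Eya2 protein (added as 0.2 uM solution) was preincubated with compound for 10 min at ambient temperature in 50 mM HEPES pH 7.5, 50 mM NaCl, 5 uM MgCl2, 0.05% BSA, 1 mM DTT. OMFP (added at 50 uM) then reacted 10 min; fluorescence read at 485/525 nm.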
The depositor's hits bear a star; ? = inconclusive; / = not tested or not shown. The sample as a whole holds a higher share of hits than the screen did. Unless noted, calls come from the whole dose curve; as a rule, active = well fitted curve in the direction sought with a large enough effect; inconclusive = small, poorly fitted or top-dose-only effect, or another doubt; inactive = no such curve, though single readings can be large; an effect the other way counts as inactive or inconclusive. Unless noted, % is set by controls: 0 for no effect and ±100 for the full control effect.

SMILES | Six1-Eya2 inh | KDM4E inh | GALK inh | Anesthetic bind | CtBP-E1A inh | Eya2 phos inh
Cc1nc(N2C(=O)c3oc4ccccc4c(=O)c3C2c2ccccc2F)sc1C (stereo not given) | / | / | / | -4% | / | /
CCOC(=O)C(Sc1nnc2c3ccccc3n(CC)c2n1)C(=O)OCC | ? | -3% | -2% | -4% | -72* | 10%
CC(C)NC(=O)C1CCC(Cn2c(=O)c3sccc3n(CC(=O)N3CCCC3)c2=O)CC1 (stereo not given) | / | / | / | -5% | / | /
O=C(CCC(=O)N/N=C/c1c[nH]c2ccccc12)NCc1ccccc1 | -8 | -4% | / | -20% | 3 | -1%
Oc1ccccc1/C=N/NC(=S)NC1CC2CCC1C2 (stereo not given) | -85* | 25µM* | / | -5% | -84* | 2%
CCCC(=O)NC(c1ccc2c(c1)OCO2)c1cc(Cl)c2cccnc2c1O (stereo not given) | -77* | -10% | / | 3% | -78* | -2%
CC1CCCCC1NC(=O)COC(=O)c1c2c(nc3ccccc13)/C(=C/c1ccco1)CC2 (stereo not given) | ? | 16µM* | 0% | 1% | -1 | 0%
Cc1noc(C)c1-c1ccc2ncnc(NC(C)c3ccccc3)c2c1 (stereo not given) | / | / | / | -11% | / | /
Cc1nn2c(-c3cccc(NC(=O)c4ccc(Cl)cc4)c3)nnc2c2ccccc12 | / | / | / | 8% | / | /
CN(C)c1ccc(N=C/C=C2\N(C)c3ccccc3C2(C)C)cc1 | -66* | ? | 0% | ? | ? | 11%
O=C(NNC(=S)NC(=O)c1cccnc1)c1ccc(Cl)cc1 | 0 | 4% | / | -7% | -1 | 20%
Cc1cc(=O)oc2cc(OCC(=O)N/N=C/c3ccccc3O)ccc12 | -5 | / | 2% | -10% | -3 | 9%
O=C(N/N=C/c1cc(Br)ccc1O)c1ccccc1Cl | -88* | ? | / | -13% | -79* | -7%
CCCCC(=O)NC(c1ccc(N(CC)CC)cc1)c1ccc2cccnc2c1O (stereo not given) | ? | / | -5% | 5% | -78* | 2%
Cc1ccccc1CNC(=O)C(=O)NCC(c1ccco1)S(=O)(=O)c1ccc(F)cc1 (stereo not given) | / | / | / | 2% | / | /
Cc1cc(/C=N/Nc2nc(N3CCOCC3)nc(N3CCOCC3)n2)c(C)n1-c1ccccc1 | -2 | 35µM* | -2% | -10% | 21 | -10%
COC(=O)c1nnc(C(=O)N(C)Cc2ccccc2)c2[nH]c3ccccc3c12 | / | 1% | / | / | / | /
CCOc1ccc(N2CC(NC(=O)c3ccc(S(=O)(=O)N4CCOCC4)cc3)CC2=O)cc1 (stereo not given) | / | / | / | -15% | / | /
CCOc1ccc2nc(NC(=O)c3ccccn3)sc2c1 | ? | 6% | 11% | -4% | ? | 4%
CN=C1N[C@H](c2ccccc2)N(c2ccccc2)S1 | / | 7.9µM* | / | / | / | /
CCOC(=O)C1=C(c2ccccc2)N=c2s/c(=C\c3cc(OC)c(OC)c(OC)c3)c(=O)n2C1c1cccs1 (stereo not given) | -5 | 6% | -2% | -18% | -4 | 4%
C=CCc1cccc(/C=N/NC(=O)CNc2ccccc2)c1O | -3 | ? | -3% | ? | -2 | /
Cc1cc([N+](=O)[O-])cc(/C=N\NC(=O)C2COc3ccccc3O2)c1O (stereo not given) | -87* | ? | 5% | 4% | -72* | 4%
O=C(Nc1ccc(C(=O)OCc2cc(=O)n3nc(C4CC4)sc3n2)cc1)c1cccc(F)c1 | / | / | / | -6% | / | /
O=C1NC(=O)C2(CCCc3c([N+](=O)[O-])cccc32)N1 (stereo not given) | 1 | / | / | / | -3 | /
SMILES | Six1-Eya2 inh | KDM4E inh | GALK inh | Anesthetic bind | CtBP-E1A inh | Eya2 phos inh
Cc1ccc(C(C2=C(O)CC(C)(C)CC2=O)C2C(=O)CC(C)(C)CC2=O)s1 (stereo not given) | 7 | -14% | 0% | ? | -2 | -25%
CCCCC(=NCCc1c(C)[nH]c2ccc(OC)cc12)C1=C(O)CC(c2ccccc2)CC1=O (stereo not given) | -27 | 25µM* | 7% | -4% | -2 | -7%
CCOc1cccc(C(=O)c2ccc(O)c(O)c2O)c1 | / | 10µM* | / | -12% | / | /
Cc1ccc(C)c(Cn2c3ccccc3c3cnn(CC(=O)NC(C)CCc4ccccc4)c(=O)c32)c1 (stereo not given) | / | / | / | 8% | / | /
CCOC(=O)c1c(C)[nH]c(C)c1S(=O)(=O)N(C)CC(=O)Nc1cc(Cl)ccc1C | / | / | / | 6% | / | /
CCCC(=O)NC(c1cccc([N+](=O)[O-])c1)c1ccc2cccnc2c1O (stereo not given) | -91* | / | / | / | ? | /
COc1cccc(NC(=O)CN(C)C(=O)CCC(=O)c2cc(C)sc2C)c1 | 1 | / | / | / | -77* | 32%
Nc1nc(-c2ccccn2)nc(N)c1Cc1ccc(Cl)cc1Cl | -80* | -3% | 6% | -6% | -91* | 4%
COc1cccc(/C=N/Nc2nc3ccccc3n3cnnc23)c1 | ? | -3% | -1% | -1% | ? | -14%
COc1cccc(/C=N/NC(=O)CSCC(=O)Nc2ccccc2)c1O | -70* | 0% | -2% | ? | -85* | 0%
COc1cccc2c(=O)cc(C)n(CC(=O)Nc3ccc(C)c(C)c3)c12 | -94* | -8% | -8% | 3% | -70* | -2%
COc1ccc(NC(=O)C2CC(=O)OC23CCCCC3)cc1 (stereo not given) | -4 | -2% | 0% | -9% | 4 | 0%
O=C(CC1Sc2ncnn2C1=O)Nc1ccc(Cl)cc1 (stereo not given) | -5 | 1.6µM* | -1% | -16% | -4 | 4%
Oc1cc2c(cc1O)[C@H](c1ccccc1)CNCC2 | / | 14µM* | / | / | / | /
C[C@@H]1O[C@@H](OC[C@H]2O[C@@H](Oc3c(-c4ccc(O)c(O)c4)oc4cc(O)cc(O)c4c3=O)[C@H](O)[C@@H](O)[C@@H]2O)[C@H](O)[C@H](O)[C@H]1O | 32 | 14µM* | 4% | -11% | 0 | -1%
CCOc1cc(C(Nc2cc(C)ccn2)c2ccc3cccnc3c2O)ccc1OC (stereo not given) | / | / | / | -7% | / | /
CN(C)c1ccc(N=c2sc3ccccc3n2C)cc1 | -84* | -12% | 1% | ? | 44 | -8%
CN(Cc1ccco1)Cc1ccc(O)c2ncccc12 | / | / | / | / | / | -12%
O=C(c1cccs1)N1CCCC(c2nc3c(nnn3Cc3cccc(Cl)c3)c(=O)[nH]2)C1 (stereo not given) | -12 | / | -1% | -10% | -1 | -1%
COc1ccc(C(N)c2csc(Nc3ncccn3)n2)cc1 (stereo not given) | -85* | / | / | / | -83* | /
O=C(CNc1ccc(F)cc1)N/N=C/c1c(O)ccc2ccccc12 | -16 | / | -3% | 1% | ? | 3%

Screening data: PubChem, National Center for Advancing Translational Sciences (NCATS)
